Screening results (PubChem)
This is a sample that favours compounds with a hit; in the whole collection about 10% have one here.
HPGD inh: HPGD (human) dehydrogenase inhibition; 4.3% of 150,000 active; purified HPGD, NADH fluorescence kinetic, PGE2 substrate; AID 894; P15428; Potency, µM, inactives show top-dose activity change, negative = inhibition, usual class: inhibitors; further: potency means the concentration at half of the fitted maximal effect
Target sequence (P15428 whole entry, looked up): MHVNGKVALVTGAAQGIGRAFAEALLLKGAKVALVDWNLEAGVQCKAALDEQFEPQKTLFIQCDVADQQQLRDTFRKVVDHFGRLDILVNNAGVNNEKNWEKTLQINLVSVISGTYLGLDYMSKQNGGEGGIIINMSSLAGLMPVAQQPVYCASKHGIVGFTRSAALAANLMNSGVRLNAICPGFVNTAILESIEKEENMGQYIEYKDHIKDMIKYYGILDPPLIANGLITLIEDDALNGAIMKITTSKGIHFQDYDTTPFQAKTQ
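20 nM HPGD preincubated 15 min at room temperature with compound in 50 mM Tris-HCl pH 8, 0.01% Tween 20. Started with 1 mM NAD+ and 30 uM prostaglandin E2; NADH fluorescence (360/450 nm) read 5 times over 30-s intervals, last minus first.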
PNC assembly inh: blocks assembly of the perinucleolar compartment | PC3M PTB-GFP, PNC prevalence imaging, 16 h; stronger effect = lower value | activity change (PNC), negative = inhibition, % at 10 µM | 3.1% of 140,000 active | AID 2417;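 active means readout at or below -70, meaning at least 70% loss of cells showing the perinucleolar compartment, a nuclear body marking cancer cells; inconclusive means readout between -30 and a set limit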;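 further: plate controls were DMSO wells for no effect and camptothecin positive control wells for full effect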
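PC3M cells stably expressing PTB-GFP, 750–1000 cells/well, treated 16 h at 37 °C with compound (23 nl of library stock), in duplicate. After paraformaldehyde fixation and Hoechst stain, imaged at 20x; PNC prevalence scored by image analysis.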
ALDH1A1 inh: ALDH1A1 (human) enzyme inhibition; P00352; Purified ALDH1A1, NADH fluorescence, propionaldehyde substrate; Potency, µM (doses to about 75.3 µM), for the others: at the top dose activity, negative = inhibition, hits mostly inhibitors; 7.3% of 220,000 active; AID 1030;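 further: potency means the concentration at half of the fitted maximal effect; plate controls were no enzyme wells and a reference inhibitor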
Lamin A splicing: modulators of lamin A splicing; HeLa LMNA splicing GFP/RFP minigene ratio, 48 h; Potency, µM (doses to about 46.1 µM), for the others: at the top dose ratio change, negative = inhibition, usual class: inhibitors; 0.01% of 200,000 active; active means well fitted inhibition curve with a large enough effect in the signal ratio, with a control signal flat, not every such curve was filed as active; inconclusive means small, poorly fitted or top-dose-only effect, or effect the other way, or a change in a side signal; the % refers to the signal ratio; further: potency means the concentration at half of the fitted maximal effect
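S3 HeLa cells stably expressing lamin A-EGFP splicing minigene plus DsRed2, 600 cells/well, 48 h compound exposure at 37C. Laser-scanning cytometry; analysed as GFP (500-530 nm)/RFP (575-640 nm) total intensity ratio; 0.5% DMSO vehicle.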
12-hLO inh: 12-hLO (ALOX12) enzyme inhibition; purified 12-hLO, xylenol orange hydroperoxide absorbance; 0.12% of 150,000 active; P18054; Potency, µM (highest dose often 57.1 µM), inactives show top-dose activity change, negative = inhibition, usual class: inhibitors; active means well fitted inhibition curve with a large enough effect; inconclusive means small, poorly fitted or top-dose-only effect; further: potency means the concentration at half of the fitted maximal effect; nearly all actives have a fitted effect of over 55% in size
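Hydroperoxide output read as Fe(III)-xylenol orange absorbance, 573-to-405 nm ratio, after 30 min reaction with 40 uM arachidonic acid. Enzyme: 150 nM purified human 12hLO, 15 min compound preincubation; 25 mM Hepes pH 7.0, room temperature.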
* hit, by the source's call; ? = inconclusive; / = no result given; [ ] = dose if it differs, or a comment. Unless noted, the call rests on the fitted dose curve; in most records, active means well fitted inhibition curve with a large enough effect (not every such curve was filed as active); inconclusive means small, poorly fitted or top-dose-only effect, or another doubt; inactive means no such curve, though single readings can be large or run the other way. Unless noted, on the % scale 0 is the no-effect control and ±100 the full control effect.

SMILES	HPGD inh	PNC assembly inh	ALDH1A1 inh	Lamin A splicing	12-hLO inh
O=C(NCC1CCCO1)C1CCN(S(=O)(=O)Cc2ccccc2)CC1 (centres undefined)	2%	-108*	10%	-7%	-2%
COC(=O)c1ccc(NC(CC(C)C)C(=O)OC)c([N+](=O)[O-])c1 (centres undefined)	-6%	-119*	-3%	-8%	-6%
Cc1cccc(N2CCC(N=CN(C)C)=N2)c1	/	/	?	-6%[9.22 µM]	/
O=S(=O)(NCC(c1cccnc1)N1CCOCC1)c1ccccc1 (centres undefined)	/	/	25µM*	/	/
CC(=O)O[C@@H]1CC[C@]2(C)C(=C[C@@H]([C@@H]3C=C4C[C@@H](OC(C)=O)CC[C@]4(C)C4=C3[C@H]3C[C@@H]5O[C@@]6(CC[C@H](C)CO6)[C@@H](C)[C@@H]5[C@@]3(C)CC4)C3=C2CC[C@@]2(C)[C@H]4[C@@H](C)[C@]5(CC[C@H](C)CO5)O[C@@H]4C[C@H]32)C1	-5%	/	?	/	3%[11.4 µM]
C/C(=N\Nc1ccc(F)cc1)c1ccncc1	-25%	?	20µM*	-6%	-23%
COc1ccc(OC)c(C2C(C(=O)Nc3ccc(C)cc3)=C(C)Nc3nnnn32)c1 (centres undefined)	/	/	/	-21%[46 µM]	/
CC(=O)Nc1ccc(SCC(=O)c2cc(C)n(CC(F)(F)F)c2C)cc1	-16%	34	20µM*	6%	3%
Clc1cc(Cl)cc(C2=N[C@@H](Cc3ccccc3)CO2)c1	-2%	/	-6%	/	-1%[0.00818 µM]
Cc1ccccc1NC(=O)CSc1[nH]c(=O)cc(C)c1C#N	-17%	-3	-1%	?	-6%
O=S(=O)(Nc1ccc2cn[nH]c2c1)c1ccc(Cl)s1	/	/	-2%	?	/
Cc1ccc(/C=N/NC(=O)CSc2nc3ccccc3s2)o1	14µM*	-3	11µM*	-1%	-2%
O=C(N/C(=C\c1ccc(-c2ccccc2)o1)C(=O)N1CCOCC1)c1ccccc1	/	/	-10%	/	/
CS(=O)(=O)N1CCc2cc(-c3csc(NC(=O)Cc4cccs4)n3)ccc21	-14%	-19	13µM*	?	-1%
COC(=O)C1=C(C(=O)OC)[C@@H]2Nc3ccccc3[C@@]23C[C@@H](C(=O)OC)N(S(=O)(=O)c2c(C)noc2C)C3=N1	0%	/	?	4%[9.22 µM]	-1%[11.4 µM]
CCOC(=O)C1=C(O)c2ccccc2C(=O)/C1=C\c1ccc(CC)cc1	0.89µM*	-16	19µM*	?	?
Cc1ccc(O)c(NC2=C(Cl)C(=O)N(Cc3ccccc3)C2=O)c1	/	/	2.8µM*	/	/
CC(C)=NOCc1ccc(-c2cc(-c3ccccc3)no2)cc1	/	/	1%[13.5 µM]	/	/
C/C=C1/NN(CCCN2CCN(c3cccc(Cl)c3)CC2)C(=O)N1CCOc1ccccc1	-5%	/	-3%	?	1%[0.00818 µM]
CCOC(=O)C1(N(CC)CC)Sc2cc(C)ccc2NC1=O (centres undefined)	-22%	-8	?	2%	-4%
COc1ccc(CNC(=O)[C@H]2C[C@@H]2[C@H](NP(=O)(c2ccccc2)c2ccccc2)c2ccccc2)cc1OC	-7%	/	-12%	/	-5%
CC(=O)Nc1cccc(NC(=O)C2CC3CCC2C3)c1 (centres undefined)	-29%	-23	2%	-7%	2%
COc1ccc(NC(=O)N2CC3(CCN(C(=O)c4csnn4)CC3)C2)cc1	-7%	/	-6%	/	5%
Cc1[nH]c(=O)c(C#N)c2c1CSC(C)(C)C2	?	-100*	?	-7%	-2%
CN(Cc1ccccc1)C(=O)CSc1nc2ccccc2c(=O)n1Cc1ccco1	-26%	?	7.9µM*	?	-11%
SMILES	HPGD inh	PNC assembly inh	ALDH1A1 inh	Lamin A splicing	12-hLO inh
COc1ccc(C(=O)NC(=S)Nc2cccc(NC(=O)c3ccco3)c2)cc1[N+](=O)[O-]	-8%	-6	3.5µM*	-1%	1%
COc1cccc(N2C(=O)CC(N3CCC(c4nc5ccccc5[nH]4)CC3)C2=O)c1 (centres undefined)	-14%	71	32µM*	-2%	-3%
CCCNS(=O)(=O)c1ccc(OCC(=O)NCCC2=CCCCC2)cc1	1%	-22	11µM*	0%	1%
Cc1ccc(C(=O)c2coc3ccc(O)c(Cl)c23)cc1	-29%	-13	13%	0%	-12%
O=c1c(/C=N/O)coc2ccc3ccccc3c12	-28%	?	11µM*	?	-17%
Cc1ccc2c(c1)-c1c(ssc1=S)C(C)(C)N2C(=O)c1ccco1	8.9µM*	-100*	10µM*	1%	1%
CC1=C(C(=O)OCC2CCCO2)C(c2ccc(C)o2)C2=C(CC(c3ccc(N(C)C)cc3)CC2=O)N1 (centres undefined)	-8%	13	10µM*	-12%	-2%
